An excerpt weighted towards active compounds, which were near 2% of everything screened.
NALP1 inh: NALP1 inhibition; S. cerevisiae NALP1/ASC/caspase-1 growth, X-gal OD620, 72 h; AID 2071; hit rate 0.61% among 280,000; inhibition, % at 10 µM; in the data active = inhibition mostly above about 24%, no sharp cut-off; inactive = mostly below about 32%
Fh CTSL1 inh: counter-screen for PFM18AAP inhibitors: inhibitors of F. hepatica cathepsin L1; recombinant F. hepatica cathepsin L1, Z-Leu-Arg-MCA fluorescence; inhibition, % at 5.96 µM; hit rate 0.49% among 300,000; AID 1906;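 active = inhibition above the mean of all tested compounds plus 3 SD, set per screening campaign, cut at about 17% in these data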;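 note: 0% = plate median of test compound wells and 100% = 1 µM Z-Phe-Ala-diazomethylketone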
A3G deaminase: inhibitors of human APOBEC3G DNA deaminase. Q9HC16. recombinant A3G, ssDNA deamination FAM/TAMRA fluorescence. inhibition, % at 20 µM. hit rate 0.28% among 330,000. AID 493012;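 active = inhibition of at least 40% at 20 µM, with no more than 30% in the related APOBEC3A deaminase screen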;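 note: plate controls were DMSO wells with A3G for no effect and wells lacking A3G enzyme for full effect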
Target sequence (Q9HC16 whole entry, looked up): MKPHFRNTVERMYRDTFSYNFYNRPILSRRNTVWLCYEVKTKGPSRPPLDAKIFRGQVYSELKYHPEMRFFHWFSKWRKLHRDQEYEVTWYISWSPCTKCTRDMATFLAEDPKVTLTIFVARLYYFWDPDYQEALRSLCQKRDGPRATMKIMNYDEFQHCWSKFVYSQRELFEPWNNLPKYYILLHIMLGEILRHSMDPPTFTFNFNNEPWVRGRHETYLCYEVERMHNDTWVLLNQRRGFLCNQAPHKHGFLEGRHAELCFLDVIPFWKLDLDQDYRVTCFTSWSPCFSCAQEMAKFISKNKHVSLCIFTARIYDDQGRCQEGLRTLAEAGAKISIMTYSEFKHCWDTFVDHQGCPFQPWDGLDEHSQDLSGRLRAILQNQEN
A3A deaminase: human APOBEC3A DNA deaminase inhibition; recombinant A3A, FAM/TAMRA ssDNA deamination fluorescence; inhibition, % at 20 µM; hit rate 0.41% among 330,000; P31941;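 active = at least 40% inhibition at 20 µM here, with at most 30% in a related deaminase screen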;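 note: plate controls were A3A with DMSO for no effect and wells lacking A3A enzyme for full effect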
Target sequence (P31941 whole entry, looked up): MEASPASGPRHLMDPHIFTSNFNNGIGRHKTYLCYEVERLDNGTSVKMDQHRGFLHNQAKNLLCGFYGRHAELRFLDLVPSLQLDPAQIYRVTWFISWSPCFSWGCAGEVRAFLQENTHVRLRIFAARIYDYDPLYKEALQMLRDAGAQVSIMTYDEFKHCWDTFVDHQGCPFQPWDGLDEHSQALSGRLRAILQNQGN
HGIII-sPLA2 inh: Blocks human group III sPLA2 activity; Q9NZ20; QFRET BODIPY PC-A2 liposome hydrolysis, fluorescence; inhibition, % at 12.2 µM; hit rate 0.56% among 370,000; AID 743126;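 active = inhibition above mean plus 3 SD of compounds lying within the high and low control bounds, cut at about 19% in these data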;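 note: 0% = median of test compound wells and 100% = no enzyme DMSO wells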
sPLA2 confirm: human GIII-sPLA2 inhibition, confirmation. recombinant hGIII-sPLA2, BODIPY PC-A2 QFRET fluorescence. AID 743280. inhibition, % at 12.2 µM. hit rate 34% among 2,000. shares compounds with HGIII-sPLA2 inh;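 active = mean inhibition across triplicates above the hit cutoff set in the earlier primary screen, cut at about 19% in these data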;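 note: 0% = enzyme with DMSO and 100% = DMSO wells lacking enzyme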
BODIPY interf: counter-screen for HGIII-sPLA2 inhibitors: 535nm fluorescence interference; inhibition, % at 12.2 µM; hit rate 8.5% among 2,000; shares compounds with HGIII-sPLA2 inh; BODIPY FL product fluorescence interference, QFRET;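 active = average inhibition above the solvent-only control mean plus 3 SD, cut at about 6% in these data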;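 note: 0% = DMSO with substrate plus product and 100% = DMSO with substrate alone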
BODIPY interf DR: 535nm optical interference dose response, HGIII-sPLA2 counter-screen | IC50, µM | BODIPY FL product fluorescence interference, cell-free | 240 tested, under 10 active | shares compounds with HGIII-sPLA2 inh;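 active = IC50 at or below 10 µM; inactive = IC50 above 10 µM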
The depositor's hits bear a star.

For O=C(NNC(=S)NC(=O)c1cccnc1)c1ccc(F)cc1 the results were NALP1 inh -18, Fh CTSL1 inh -1, A3G deaminase 25, A3A deaminase 4 and HGIII-sPLA2 inh 7.
Screening CC(NC(=S)NC1CCCCC1)C(c1cccs1)N1CCOCC1 (centres undefined) returned Fh CTSL1 inh 0, A3G deaminase 2, A3A deaminase 1, HGIII-sPLA2 inh 24*, sPLA2 confirm 19 and BODIPY interf -3.
Screening O=C(NNc1nc(-c2ccc(F)cc2)cs1)c1ccccc1 returned NALP1 inh -7, Fh CTSL1 inh -1, A3G deaminase -7, A3A deaminase 2, HGIII-sPLA2 inh 29*, sPLA2 confirm 40* and BODIPY interf 8.1*.
Screening COc1ccc(NC(=S)NC(NC(=O)c2ccccc2Cl)C(Cl)(Cl)Cl)c([N+](=O)[O-])c1 (centres undefined) returned NALP1 inh -10, Fh CTSL1 inh 0, A3G deaminase -1, A3A deaminase 0, HGIII-sPLA2 inh 28*, sPLA2 confirm 35* and BODIPY interf 7.2*.
`CCCn1c(=O)c(C(=O)OCC)c(O)c2cc(Br)ccc21` gave NALP1 inh 8, Fh CTSL1 inh -1, A3G deaminase -6, A3A deaminase -3 and HGIII-sPLA2 inh 5.
`CCCCN(CC)CCNC(=O)c1cn(C)c(=O)c2c1c1ccccc1n2C` gave NALP1 inh 12, Fh CTSL1 inh -1, A3G deaminase -5, A3A deaminase -2 and HGIII-sPLA2 inh 15.
COc1ccc(S(=O)(=O)N2CCC(c3nc4ccccc4o3)CC2)c(OC)c1 was read as HGIII-sPLA2 inh 6.
Screening Cc1cccc(NC(=S)N2CCN(c3ccc(F)cc3)CC2)c1 returned NALP1 inh -8, Fh CTSL1 inh -4, A3G deaminase -4, A3A deaminase 1, HGIII-sPLA2 inh 26*, sPLA2 confirm 11 and BODIPY interf -5.
`O=C1NC(=S)N(C(=O)c2ccc(F)cc2)/C1=C/c1cccnc1` gave NALP1 inh -4, Fh CTSL1 inh -1, A3G deaminase -12, A3A deaminase -5, HGIII-sPLA2 inh 20*, sPLA2 confirm 0 and BODIPY interf -1.
`O=C(NNC(=O)c1cc2cc(Br)ccc2oc1=O)c1ccc(O)cc1O` gave NALP1 inh -8, Fh CTSL1 inh 1, A3G deaminase -8, A3A deaminase 1, HGIII-sPLA2 inh 20*, sPLA2 confirm 26* and BODIPY interf 0.
`O=C(NNC(=O)c1ccc2ccccc2c1O)Nc1ccc(F)cc1` gave NALP1 inh -10, Fh CTSL1 inh 0, A3G deaminase -4, A3A deaminase 5, HGIII-sPLA2 inh 28*, sPLA2 confirm 30*, BODIPY interf 1 and BODIPY interf DR >122.
For CC(C)=CCC/C(C)=C/CN1CC(=O)N2[C@H](C[C@@]3(n4ccc5ccccc54)c4ccccc4N(S(=O)(=O)c4ccccc4)[C@@H]23)C1=O the results were HGIII-sPLA2 inh -3.
Screening O=C(Nc1nnc(-c2cccnc2)s1)c1cnc2ccccc2c1 returned HGIII-sPLA2 inh -3.
For CCOC(=O)c1cc(C#N)c(SCC(=O)c2cc(C#N)c(SC)nc2C)nc1C the results were NALP1 inh 14, Fh CTSL1 inh 1, A3G deaminase -9, A3A deaminase -4, HGIII-sPLA2 inh 20*, sPLA2 confirm -11 and BODIPY interf -3.
`CCNC1CCS(=O)(=O)C1` (centres undefined) gave NALP1 inh -26, Fh CTSL1 inh -2, A3G deaminase -5, A3A deaminase -2, HGIII-sPLA2 inh 22*, sPLA2 confirm 2 and BODIPY interf -3.
CC(NC(=O)Cc1ccccc1[N+](=O)[O-])c1ccccc1 (centres undefined) was read as NALP1 inh 26, Fh CTSL1 inh 5, A3G deaminase -12, A3A deaminase -13, HGIII-sPLA2 inh 23*, sPLA2 confirm -4 and BODIPY interf -4.
`CCCCNC(=S)N/N=C/c1cccc(OCC)c1O` gave NALP1 inh 5, Fh CTSL1 inh 0, A3G deaminase -1, A3A deaminase -1, HGIII-sPLA2 inh 24*, sPLA2 confirm 28*, BODIPY interf -5 and BODIPY interf DR >122.
Screening O=C(CNS(=O)(=O)c1ccc(F)cc1)Nc1ccccc1 returned NALP1 inh 8, Fh CTSL1 inh 0, A3G deaminase -11, A3A deaminase -3 and HGIII-sPLA2 inh -10.
Cc1nc2ccccn2c1C(=O)N=Nc1c(O)n(CCC(C)C)c2ccccc12 was read as NALP1 inh 37, Fh CTSL1 inh 0, A3G deaminase -11, A3A deaminase -2, HGIII-sPLA2 inh 22*, sPLA2 confirm -5 and BODIPY interf -10.
Screening C=CCN1C(=O)c2ccc(C(=O)OCC(=O)Nc3ccccc3OC)cc2C1=O returned A3G deaminase -6, A3A deaminase -1, HGIII-sPLA2 inh 20*, sPLA2 confirm -2 and BODIPY interf -4.
`O=C(c1cnn2ccccc12)N1CCN(C2CCCCC2)CC1` gave NALP1 inh -6, Fh CTSL1 inh 0, A3G deaminase -14, A3A deaminase -9 and HGIII-sPLA2 inh 4.
Screening COc1ccc(NC(=S)N(Cc2ccc(N(C)C)cc2)Cc2ccco2)cc1 returned NALP1 inh 6, Fh CTSL1 inh 2, A3G deaminase -3, A3A deaminase 2, HGIII-sPLA2 inh 22*, sPLA2 confirm 10 and BODIPY interf -7.
`CSCCCNC(=O)CN1C(=O)C2CCCCN2C(=O)c2ccccc21` (centres undefined) gave HGIII-sPLA2 inh 3.
`Cc1ccc(NC(=O)NC(=S)NC(=O)c2ccccc2)cc1` gave NALP1 inh 10, Fh CTSL1 inh 2, A3G deaminase -7, A3A deaminase 7, HGIII-sPLA2 inh 23*, sPLA2 confirm -14 and BODIPY interf 4.
For S=c1[nH]nc(COc2ccccc2)n1Cc1ccccc1 the results were NALP1 inh 2, Fh CTSL1 inh 8, A3G deaminase 9, A3A deaminase 1, HGIII-sPLA2 inh 27*, sPLA2 confirm 19 and BODIPY interf 5.
For COC(=O)c1cc(-c2ccc(C(C)(C)C)cc2)c(=O)n2c1CCC2 the results were HGIII-sPLA2 inh 2.
Screening O=c1nc2n(c3ccccc13)Cc1ccccc1-2 returned NALP1 inh 3.
`CCc1n[nH]c(=S)n1/N=C/c1cc(Br)c(OC)cc1OC` gave NALP1 inh 3, Fh CTSL1 inh -2, A3G deaminase 9, A3A deaminase 0, HGIII-sPLA2 inh 22*, sPLA2 confirm 19* and BODIPY interf 5.
For COc1ccc([N+](=O)[O-])cc1NC(=S)NC(C)=O the results were NALP1 inh -4, Fh CTSL1 inh 1, A3G deaminase -11, A3A deaminase -2 and HGIII-sPLA2 inh 7.
Screening CCOC(=O)[C@]12CCCC=C1N(Cc1ccc(OC)cc1)C(=O)[C@@H]2CC(=O)NCCC(C)C returned HGIII-sPLA2 inh -3.

Bioassay records deposited in PubChem BioAssay by several laboratories.
